Screen size: about 340,000 compounds; about 5,100 (1.5%) were called active. What follows is part of a selection rich in actives, with near analogues and random picks from the rest. Values without a mark were called inactive.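 How the source made its calls: active means mean Tm shift, scaled 0 neutral to 100 positive control, at about 1.3% or above, every replicate too (limit read from the data); inconclusive means no clear call, values can overlap the other calls; inactive means the rest.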

Fibroblast growth factor 22 (Homo sapiens), sequence (Q9HCT0 whole entry, looked up): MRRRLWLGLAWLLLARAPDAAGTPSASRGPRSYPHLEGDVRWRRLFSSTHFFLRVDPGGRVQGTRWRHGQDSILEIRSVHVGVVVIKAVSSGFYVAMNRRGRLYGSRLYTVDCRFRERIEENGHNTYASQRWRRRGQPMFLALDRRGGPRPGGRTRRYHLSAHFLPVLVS

This assay has as its target Fibroblast growth factor 22 (Homo sapiens) (UniProt Q9HCT0). Kind of assay: binders of human FGF22 protein, primary screen, FGF22 synaptogenesis inhibitor project, biophysical, thermal shift, single point (AID 651658). Particulars: recombinant FGF22 thermal shift, SYPRO orange fluorescence; at 9.99 µM; active compounds read high; percent of sucrose octasulfate shift, DMSO zero.
Turning to `C[C@@H]1CN([C@H](C)CO)S(=O)(=O)c2ccc(C3=CCCC3)cc2O[C@@H]1CN(C)C(=O)C1CCC1`, the activity (Tm shift, normalised) is 0.141%.

On to `C=CCc1ccc(OCC(O)CN2CCN(Cc3ccccc3)CC2)c(OC)c1` (stereo unspecified), for which the activity (Tm shift, normalised) was 43.3% (active).

Regarding `COc1cc(NC(=O)c2cccs2)ccc1NC(=O)c1ccccc1Cl`, the activity (Tm shift, normalised) is 1.14%.

For `Cn1cc(-c2ccccc2)cc(C#N)c1=O`, the activity (Tm shift, normalised) was 0.065%.

For `C[C@H](CO)N1C[C@H](C)[C@H](CN(C)CC2CCCC2)Oc2ncc(-c3ccc(F)cc3)cc2C1=O`, the activity (Tm shift, normalised) was -0.41%.

As to `O=C(C1CCCCC1)N1CC2(C1)[C@H](c1ccccc1)[C@@H](CO)N2CCC(F)(F)F`, the activity (Tm shift, normalised) was -0.014%.

Consider `O=C(c1ccccc1F)N1CC(=O)N2[C@H](C1)[C@H](c1ccc(-c3ccc(F)cc3)cc1)[C@@H]2CO`, for which the activity (Tm shift, normalised) is 1.26% (active).

Regarding `C[C@@H]1CN([C@@H](C)CO)C(=O)c2cc(NC(=O)Cc3ccccc3)ccc2O[C@H]1CN(C)CC1CC1`, the activity (Tm shift, normalised) is 0.206%.

In the case of `COC(=O)c1ccc(NC(=S)NN2CCOCC2)cc1`, the activity (Tm shift, normalised) was 43.4% (active).

Consider `Fc1ccc(/C=N/n2c(COc3ccccc3)n[nH]c2=S)cc1`, for which the activity (Tm shift, normalised) was 0.702%.

Take `Cc1ccc(S(=O)(=O)Nc2ccc(F)c(S(=O)(=O)N3CCOCC3)c2)cc1`: the activity (Tm shift, normalised) was 43.3% (active).

As for `CC(=O)N1c2ccc(S(=O)(=O)N3CCC(C(=O)NC4CCCCC4C)CC3)cc2CC1C` (stereo unspecified), the activity (Tm shift, normalised) is 0.24%.

For `CC(C)c1cc(N=O)cc(C(C)C)c1O`, the activity (Tm shift, normalised) was -0.097%.

Turning to `COc1cc(Cl)c(C)cc1NC(=O)CN1CCCCCC1`, the activity (Tm shift, normalised) is -0.091%.

Consider `Cc1cc2ccccn2c1C(=O)c1cccc(F)c1`, for which the activity (Tm shift, normalised) was -0.141%.

Take `CC(C)NC(=O)Nc1ccc2c(c1)C(=O)N([C@@H](C)CO)C[C@@H](C)[C@H](CN(C)C)OCCCC[C@H](C)O2`: the activity (Tm shift, normalised) was -0.748%.

With `C[C@H](CO)N1C[C@H](C)[C@@H](CN(C)CC2CCCCC2)Oc2ccc(NC(=O)Cn3cnnn3)cc2CC1=O`, the activity (Tm shift, normalised) is -0.448%.

For the compound `Cc1ccc(S(=O)(=O)Nc2ccc3c(c2)C(=O)N([C@H](C)CO)C[C@@H](C)[C@H](CN(C)S(=O)(=O)c2ccc(C)cc2)OCCCC[C@@H](C)O3)cc1`, the activity (Tm shift, normalised) was 31.1% (active).

As to `CN(C)CC(=O)N1[C@H](CO)[C@@H](c2ccc(-c3cccc(C(=O)N(C)C)c3)cc2)[C@@H]1C#N`, the activity (Tm shift, normalised) was 0.074%.

With `Cc1nc2ccc(NC(=O)c3cccc(S(=O)(=O)N4CCOCC4)c3)cc2s1`, the activity (Tm shift, normalised) is 1.04%.

For `CCOc1ccc(CCNC(=O)Nc2ccccc2)cc1OCC`, the activity (Tm shift, normalised) is -0.025%.

Consider `Cc1cc([N+](=O)[O-])ccc1NS(=O)(=O)c1ccccc1`, for which the activity (Tm shift, normalised) is 1.12%.

On to `CCCCN(C(=O)c1nn(C)c(=O)c2ccccc12)c1c(N)n(CCC)c(=O)[nH]c1=O`, for which the activity (Tm shift, normalised) was 0.011%.

Regarding `C[C@H]1CN([C@@H](C)CO)C(=O)c2cc(-c3ccncc3)cnc2O[C@H]1CN(C)C(=O)c1cccc(F)c1`, the activity (Tm shift, normalised) is -0.103%.

For the compound `COc1ccc(S(=O)(=O)N(CC(=O)N/N=C/c2ccc(C(=O)O)cc2)Cc2ccccc2)cc1OC`, the activity (Tm shift, normalised) is -0.204%.

In the case of `O=C(CSc1nnc(-c2ccncc2)o1)Nc1cccc(Cl)c1`, the activity (Tm shift, normalised) is 0.107%.

As to `COc1cccc(CNC(=O)C[C@@H]2CC[C@H]3[C@@H](COc4ccc(NC(=O)c5cccs5)cc4C(=O)N3C)O2)c1`, the activity (Tm shift, normalised) is 0.125%.

`C[C@@H]1CN([C@H](C)CO)C(=O)c2cc(NC(=O)Cc3ccccc3)ccc2O[C@@H](C)CCCCO[C@@H]1CN(C)Cc1ccncc1`: the activity (Tm shift, normalised) is -0.393%.

Take `Cn1c(=O)n(C)c2cc(S(=O)(=O)Nc3ccc(F)cc3)ccc21`: the activity (Tm shift, normalised) was -0.198%.

`CCCCn1c(N)c(N(CC)C(=O)/C=C/c2ccco2)c(=O)[nH]c1=O`: the activity (Tm shift, normalised) is 0.345%.

As for `COCC#Cc1ccc2c(c1)O[C@H](CN(C)CC1CC1)[C@H](C)CN([C@H](C)CO)S2(=O)=O`, the activity (Tm shift, normalised) was 0.379%.

For the compound `Cc1ccc(S(=O)(=O)N2C[C@@H](O)COC[C@@H]3O[C@H](CC(=O)NCCCN(C)C)CC[C@H]32)cc1`, the activity (Tm shift, normalised) is 0.016%.

For the compound `COc1ccc(S(=O)(=O)N(C)C[C@@H]2OCCCC[C@H](C)Oc3ccc(NC(=O)NC(C)C)cc3C(=O)N([C@@H](C)CO)C[C@@H]2C)cc1`, the activity (Tm shift, normalised) was -0.199%.

For the compound `O=C(CC(F)(F)F)N1C[C@H]2[C@@H](c3ccccc31)[C@H](CO)N2C(=O)Cc1ccccc1`, the activity (Tm shift, normalised) is -0.096%.

Regarding `Cc1ccc2[nH]c(=O)c(CN3CCCCC3)c(-c3ccccc3)c2c1`, the activity (Tm shift, normalised) was 43.2% (active).

For `CC(C)CC#Cc1cnc2c(c1)C(=O)N([C@@H](C)CO)C[C@H](C)[C@@H](CN(C)C(=O)c1cccc(F)c1)O2`, the activity (Tm shift, normalised) is -0.381%.

Consider `O=C(c1cnccn1)N1CC(=O)N2[C@H](C1)[C@H](c1ccc(/C=C/c3ccccc3)cc1)[C@@H]2CO`, for which the activity (Tm shift, normalised) was -0.069%.

As for `C[C@H]1CN([C@@H](C)CO)S(=O)(=O)c2ccc(C#Cc3ccncc3)cc2O[C@@H]1CN(C)C(=O)Nc1ccc2c(c1)OCO2`, the activity (Tm shift, normalised) is 0.074%.

As to `O=C(NCc1cccnc1)C(=O)Nc1nc(-c2ccccc2)cs1`, the activity (Tm shift, normalised) is 0.205%.

On to `C/C=C/c1ccc2c(c1)O[C@H](CN(C)C(=O)Cc1ccncc1)[C@@H](C)CN([C@@H](C)CO)S2(=O)=O`, for which the activity (Tm shift, normalised) is -0.034%.

On to `O=C(NCc1ccccc1)[C@H]1CCCN1C(=O)[C@H]1CCCN1C(=O)N1CCOCC1`, for which the activity (Tm shift, normalised) is 0.083%.

In the case of `COc1ccc(S(=O)(=O)N2CCCCN3[C@H](CO)[C@H](c4ccc(C5=CCCCC5)cc4)[C@@H]3C2)cc1`, the activity (Tm shift, normalised) is -0.535%.

`COc1ccccc1OCCOc1ccc(/C=C2\C(=N)N3N=C(C)SC3=NC2=O)cc1`: the activity (Tm shift, normalised) is -0.133%.

`COc1ccc(C(=O)CSc2nnnn2C)c(OC)c1`: the activity (Tm shift, normalised) is 43% (active).

As to `COc1cc2c(=O)n(C)c3ccccc3c2cc1OC`, the activity (Tm shift, normalised) is 0.02%.

Turning to `Cc1ccc(-n2c(C)cc(C(=O)CSc3nnc4ccccn34)c2C)cc1`, the activity (Tm shift, normalised) was 43.1% (active).

The values are drawn from PubChem BioAssay AID651658 (Broad Institute, 2012).
